In PubChem BioAssay (NCI):
About 83,000 compounds went through this panel and 20% of them were active in at least one assay; those are over-represented in the sample as a whole.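 Plates (96-well) were seeded with cells, treated with compound at one concentration, and incubated for 48 hours before percent growth was determined.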 Calls of active or inactive are those of the source. The calls were made as follows: active = growth percent below 10; inactive = the rest.

Assays:
Assay in all cases: NCI-60 one-dose screen, 48 h (100 = growth as untreated, 0 = no growth, -100 = all killed)
Conditions in all cases: 10 µM
RPMI-8226 leukemia = test system: RPMI-8226 leukemia
OVCAR-8 ovarian = test system: OVCAR-8 ovarian
OVCAR-5 ovarian = test system: OVCAR-5 ovarian
OVCAR-4 ovarian = test system: OVCAR-4 ovarian
SK-OV-3 ovarian = test system: SK-OV-3 ovarian
IGROV1 ovarian = test system: IGROV1 ovarian
OVCAR-3 ovarian = test system: OVCAR-3 ovarian
HS 578T breast = test system: HS 578T breast
NCI/ADR-RES ovarian = test system: NCI/ADR-RES ovarian
T-47D breast = test system: T-47D breast
BT-549 breast = test system: BT-549 breast
MDA-MB-435 melanoma = test system: MDA-MB-435 melanoma
SW-620 colon = test system: SW-620 colon
MCF7 breast = test system: MCF7 breast
HCT-116 colon = test system: HCT-116 colon
HCC-2998 colon = test system: HCC-2998 colon
KM12 colon = test system: KM12 colon

Measured: growth

CC(C)=CCc1cc(O)cc2c1OC(C=C(C)C)C1=C2C(=O)C2=C(NCCS2(=O)=O)C1=O (stereo unspecified)
inactive: RPMI-8226 leukemia 63.9% | OVCAR-5 ovarian 41.3% | HS 578T breast 11.2% | NCI/ADR-RES ovarian 87.7% | BT-549 breast 18.3% | KM12 colon 43.3%
active: OVCAR-8 ovarian 3.18% | OVCAR-4 ovarian 1.98% | SK-OV-3 ovarian 4.28% | IGROV1 ovarian -22.3% | OVCAR-3 ovarian -9.92% | T-47D breast -10% | MDA-MB-435 melanoma -56.4% | SW-620 colon 4.68% | MCF7 breast -54.5% | HCT-116 colon -15.4% | HCC-2998 colon -12.6%

COc1cc(-c2nn3c(/C=C4/C(=O)Nc5ccccc54)c(-c4ccc(C)cc4)nc3s2)cc(OC)c1OC
inactive: RPMI-8226 leukemia 45.4% | OVCAR-8 ovarian 46.8% | OVCAR-5 ovarian 85.9% | SK-OV-3 ovarian 79.5% | IGROV1 ovarian 77.4% | OVCAR-3 ovarian 43.6% | NCI/ADR-RES ovarian 41.8% | T-47D breast 63.6% | BT-549 breast 22.8% | MDA-MB-435 melanoma 33.6% | SW-620 colon 54.8% | MCF7 breast 39.4% | HCT-116 colon 24% | HCC-2998 colon 85.1% | KM12 colon 51%
active: OVCAR-4 ovarian -17.3% | HS 578T breast -19.4%

CCCCCCCCCCCCCCCC(=O)OC1[C@@H](OC(=O)CCCCCCCCCCCCCCC)[C@@H](C(=O)N[C@@H](CCCCN)C(=O)OC)O[C@H]1n1cnc2c(=O)[nH]c(NC(=O)C(C)C)nc21 (stereo partly specified)
inactive: RPMI-8226 leukemia 92.5% | OVCAR-8 ovarian 87% | OVCAR-5 ovarian 108% | OVCAR-4 ovarian 120% | SK-OV-3 ovarian 99.4% | IGROV1 ovarian 91.8% | OVCAR-3 ovarian 105% | HS 578T breast 107% | NCI/ADR-RES ovarian 102% | T-47D breast 88.2% | BT-549 breast 105% | MDA-MB-435 melanoma 99.6% | SW-620 colon 104% | MCF7 breast 96.4% | HCT-116 colon 85.4% | HCC-2998 colon 101% | KM12 colon 95%

COc1cc(Cl)cc(-c2nn(-c3cccc(NC(=O)Nc4cc(C(F)(F)F)cc(C(F)(F)F)c4)c3)cc2-c2ccncc2)c1
active: RPMI-8226 leukemia -17.5% | OVCAR-8 ovarian -2.46% | SK-OV-3 ovarian 6.84% | OVCAR-3 ovarian -1.62% | HS 578T breast 5.82% | NCI/ADR-RES ovarian 2.37% | T-47D breast 6.56% | BT-549 breast 6.61% | MDA-MB-435 melanoma -19.5% | SW-620 colon 7.18% | MCF7 breast 3.81% | HCT-116 colon -4.6% | HCC-2998 colon 9.5%
inactive: OVCAR-5 ovarian 21.6% | OVCAR-4 ovarian 11.9% | IGROV1 ovarian 23% | KM12 colon 12.2%

Clc1ccc(-c2cn(-c3ccccc3)c(-c3ccccc3)n2)c(Cl)c1
inactive: RPMI-8226 leukemia 16% | OVCAR-5 ovarian 16.4% | SK-OV-3 ovarian 25.1% | NCI/ADR-RES ovarian 13.6% | HCC-2998 colon 13.7%
active: OVCAR-8 ovarian 9.55% | OVCAR-4 ovarian -100% | IGROV1 ovarian -26.3% | OVCAR-3 ovarian -84% | HS 578T breast -20.3% | T-47D breast -17.6% | BT-549 breast -12.7% | MDA-MB-435 melanoma -37.2% | SW-620 colon -100% | MCF7 breast 5.1% | HCT-116 colon -100% | KM12 colon -88%

CN(C)C=Nc1cc(Cl)ccc1Cl
inactive: RPMI-8226 leukemia 98.9% | OVCAR-8 ovarian 114% | OVCAR-5 ovarian 104% | OVCAR-4 ovarian 99.9% | SK-OV-3 ovarian 110% | IGROV1 ovarian 118% | OVCAR-3 ovarian 113% | HS 578T breast 117% | NCI/ADR-RES ovarian 107% | T-47D breast 108% | BT-549 breast 112% | MDA-MB-435 melanoma 97.9% | SW-620 colon 103% | MCF7 breast 101% | HCT-116 colon 104% | HCC-2998 colon 108% | KM12 colon 110%

CS(=O)(=O)Nc1ccc(Nc2c3ccccc3nc3cc([N+](=O)[O-])ccc23)cc1
active: RPMI-8226 leukemia 0.427% | OVCAR-3 ovarian -1.65% | T-47D breast -11% | SW-620 colon 7.02% | MCF7 breast 2.38% | HCT-116 colon 4.91% | KM12 colon -35.7%
inactive: OVCAR-8 ovarian 16.6% | OVCAR-5 ovarian 67.7% | OVCAR-4 ovarian 46.8% | SK-OV-3 ovarian 53.3% | IGROV1 ovarian 10.5% | HS 578T breast 60.3% | NCI/ADR-RES ovarian 87% | BT-549 breast 32.5% | MDA-MB-435 melanoma 39.7% | HCC-2998 colon 32.3%

COc1cc(-c2cc(/C=C3\C(=O)Nc4ccc(Cl)cc43)[nH]n2)cc(OC)c1OC
inactive: OVCAR-5 ovarian 68.4% | OVCAR-4 ovarian 17% | SK-OV-3 ovarian 82.5% | OVCAR-3 ovarian 34.2% | NCI/ADR-RES ovarian 11.4% | T-47D breast 24.8% | BT-549 breast 27.1% | MDA-MB-435 melanoma 10.3% | SW-620 colon 27.3% | HCC-2998 colon 73.2%
active: RPMI-8226 leukemia -18.3% | OVCAR-8 ovarian 7.57% | IGROV1 ovarian -10.2% | HS 578T breast 6.98% | MCF7 breast 0.175% | HCT-116 colon 4.26% | KM12 colon 7.16%

COc1ccc2c(c1)C(=O)c1c-2c(OCCN(C)C)nc2cc(OC)c(OC)cc12
inactive: RPMI-8226 leukemia 32.2% | OVCAR-8 ovarian 37.2% | OVCAR-5 ovarian 117% | OVCAR-4 ovarian 50.7% | SK-OV-3 ovarian 74.2% | IGROV1 ovarian 35% | OVCAR-3 ovarian 63.9% | HS 578T breast 85.7% | NCI/ADR-RES ovarian 41.8% | T-47D breast 101% | BT-549 breast 89.9% | MDA-MB-435 melanoma 56.8% | SW-620 colon 38.6% | MCF7 breast 28.9% | HCT-116 colon 30% | HCC-2998 colon 63.2% | KM12 colon 54.1%

Nc1c(C(=O)Nc2cccc(Br)c2)sc2nc3c(cc12)C(O)CCC3 (stereo unspecified)
active: OVCAR-3 ovarian -18.2% | MDA-MB-435 melanoma -42.1%
inactive: RPMI-8226 leukemia 14.7% | OVCAR-8 ovarian 30.6% | OVCAR-5 ovarian 60.4% | OVCAR-4 ovarian 65.8% | SK-OV-3 ovarian 21.8% | IGROV1 ovarian 27.9% | HS 578T breast 28.3% | NCI/ADR-RES ovarian 24.5% | T-47D breast 47.4% | BT-549 breast 45.2% | SW-620 colon 36.4% | MCF7 breast 21% | HCT-116 colon 16.4% | HCC-2998 colon 31.5% | KM12 colon 22.8%

Cc1ccc(NC(=O)Nc2cccnc2)cc1NC(=O)Nc1cccnc1
inactive: RPMI-8226 leukemia 42.9% | OVCAR-8 ovarian 73.8% | OVCAR-5 ovarian 110% | OVCAR-4 ovarian 77.7% | SK-OV-3 ovarian 101% | IGROV1 ovarian 68.5% | OVCAR-3 ovarian 93.2% | HS 578T breast 95.7% | NCI/ADR-RES ovarian 87.6% | T-47D breast 58% | BT-549 breast 98.1% | MDA-MB-435 melanoma 73.9% | SW-620 colon 108% | MCF7 breast 81% | HCT-116 colon 90.2% | HCC-2998 colon 87.7% | KM12 colon 87.2%

CCN(CC)CCOc1nc2cc(OC)c(OC)cc2c2c1-c1ccc(OC)cc1C2=O
inactive: RPMI-8226 leukemia 49.2% | OVCAR-8 ovarian 52.9% | OVCAR-5 ovarian 111% | OVCAR-4 ovarian 61.5% | SK-OV-3 ovarian 77.3% | IGROV1 ovarian 60.4% | OVCAR-3 ovarian 80% | HS 578T breast 89.6% | NCI/ADR-RES ovarian 64.4% | T-47D breast 107% | BT-549 breast 81.3% | MDA-MB-435 melanoma 86.2% | SW-620 colon 45.4% | MCF7 breast 35% | HCT-116 colon 47.4% | HCC-2998 colon 82.6% | KM12 colon 64.7%

CC(=O)CSC(C)=O
inactive: RPMI-8226 leukemia 93.2% | OVCAR-8 ovarian 108% | OVCAR-5 ovarian 106% | OVCAR-4 ovarian 98% | SK-OV-3 ovarian 110% | IGROV1 ovarian 99.2% | OVCAR-3 ovarian 115% | HS 578T breast 101% | NCI/ADR-RES ovarian 111% | T-47D breast 103% | BT-549 breast 105% | MDA-MB-435 melanoma 96.5% | SW-620 colon 101% | MCF7 breast 93% | HCT-116 colon 98% | HCC-2998 colon 110% | KM12 colon 107%

CC1(C)CCC(=NNC(N)=S)CC1
inactive: RPMI-8226 leukemia 103% | OVCAR-8 ovarian 100% | OVCAR-5 ovarian 109% | OVCAR-4 ovarian 112% | SK-OV-3 ovarian 117% | IGROV1 ovarian 116% | OVCAR-3 ovarian 112% | HS 578T breast 103% | NCI/ADR-RES ovarian 105% | T-47D breast 95.2% | BT-549 breast 125% | MDA-MB-435 melanoma 111% | SW-620 colon 105% | MCF7 breast 99.4% | HCT-116 colon 94.6% | HCC-2998 colon 101% | KM12 colon 105%

COc1ccc(-c2nn(-c3cccc(NC(=O)c4ccc(Cl)c(Cl)c4)c3)cc2-c2ccncc2)cc1Cl
inactive: RPMI-8226 leukemia 58% | OVCAR-8 ovarian 75.5% | OVCAR-5 ovarian 92.4% | OVCAR-4 ovarian 93.3% | SK-OV-3 ovarian 82.2% | IGROV1 ovarian 84.5% | OVCAR-3 ovarian 81.9% | HS 578T breast 72.5% | NCI/ADR-RES ovarian 61.4% | T-47D breast 62.8% | BT-549 breast 95.4% | MDA-MB-435 melanoma 24.8% | SW-620 colon 81.5% | MCF7 breast 72.1% | HCT-116 colon 69.6% | HCC-2998 colon 82% | KM12 colon 55.8%

CN(C)Cc1cn(-c2ncc(-c3ccc(C(F)(F)F)cc3)c(NC3CCCCCC3)n2)nn1
inactive: RPMI-8226 leukemia 60.4% | OVCAR-8 ovarian 83.1% | OVCAR-5 ovarian 110% | OVCAR-4 ovarian 79.9% | SK-OV-3 ovarian 86.5% | IGROV1 ovarian 71.3% | OVCAR-3 ovarian 86% | HS 578T breast 93.6% | NCI/ADR-RES ovarian 91.9% | T-47D breast 81.7% | BT-549 breast 94.6% | MDA-MB-435 melanoma 95.2% | SW-620 colon 99.4% | MCF7 breast 70.3% | HCT-116 colon 66.3% | HCC-2998 colon 94.8% | KM12 colon 86.3%

CCOC(=O)c1ccc(NC(=O)Nc2ncc(Cl)cc2Cl)cc1
inactive: RPMI-8226 leukemia 94.5% | OVCAR-8 ovarian 97.7% | OVCAR-5 ovarian 101% | OVCAR-4 ovarian 104% | SK-OV-3 ovarian 100% | IGROV1 ovarian 115% | OVCAR-3 ovarian 150% | HS 578T breast 132% | NCI/ADR-RES ovarian 101% | T-47D breast 73.4% | BT-549 breast 106% | MDA-MB-435 melanoma 90.8% | SW-620 colon 102% | MCF7 breast 97.8% | HCT-116 colon 83.9% | HCC-2998 colon 96.2% | KM12 colon 102%

CSC1=NCCCC1
inactive: RPMI-8226 leukemia 106% | OVCAR-8 ovarian 106% | OVCAR-5 ovarian 112% | OVCAR-4 ovarian 105% | SK-OV-3 ovarian 108% | IGROV1 ovarian 108% | OVCAR-3 ovarian 110% | HS 578T breast 116% | NCI/ADR-RES ovarian 118% | T-47D breast 107% | BT-549 breast 108% | MDA-MB-435 melanoma 108% | SW-620 colon 114% | MCF7 breast 97.8% | HCT-116 colon 109% | HCC-2998 colon 115% | KM12 colon 113%
